We go through 15 compounds from PubChem BioAssay (NCI).

Test systems include T-47D breast; BT-549 breast; MDA-MB-435 melanoma; SW-620 colon; MCF7 breast; HCT-116 colon; HCC-2998 colon; KM12 colon.
Holding throughout (test): NCI-60 one-dose screen, 48 h (100 = growth as untreated, 0 = no growth, -100 = all killed)
Conditions in all cases: 10 µM unless noted

Molecules are shown by their SMILES. The panel holds about 83,000 compounds, 20% with a hit somewhere; the sample as a whole holds those more often.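 Treatment: one concentration, 48 hours, 96-well format. Scoring: percent growth, with anything below 10 considered active.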 Unmarked numbers belong to inactive results. Activity calls are given as the source filed them.

Turning to `O=C(/C=C/c1ccccc1)Oc1ccc(/C=C/c2cc(OC(=O)/C=C/c3ccccc3)cc(OC(=O)/C=C/c3ccccc3)c2)cc1`, the growth in the experiment on T-47D breast was 81.9%; in the experiment on BT-549 breast, 102%; with MDA-MB-435 melanoma, 101%; in the experiment on SW-620 colon, 99.6%; in the experiment with MCF7 breast, 103%; with HCT-116 colon it was 96.3%. For the same compound, the growth in the experiment with HCC-2998 colon is 104%; with KM12 colon it was 103%.
Turning to `CNCCCOc1c(Br)cc(CCNC(=O)/C(Cc2ccc(OC)c(Br)c2)=N/O)cc1Br`, the growth was 54.7% in the experiment with T-47D breast; 56.8% with BT-549 breast; 41% in the experiment with MDA-MB-435 melanoma; 41% in the experiment with SW-620 colon; 19% in the experiment with MCF7 breast; 19.8% with HCT-116 colon. Also, the growth in the experiment on HCC-2998 colon was 46%; in the experiment on KM12 colon, 42.1%.
In the case of `C#C[C@@]1(O)[C@@H](CO)O[C@@H](n2cc(Br)c3c(Cl)ccnc32)[C@@H]1O`, the growth in the experiment with T-47D breast is -17.8% (active); in the experiment on BT-549 breast, 22.6%; with MDA-MB-435 melanoma, 56.7%; in the experiment on SW-620 colon, 14.5%; in the experiment on MCF7 breast, 1.48% (active); with HCT-116 colon, 23.1%. The growth in the experiment with HCC-2998 colon was 37%; in the experiment with KM12 colon it was 65%.
For `COc1ccc2c(c1)O/C(=C/c1ccc(OCC(=O)Nc3ccc(S(N)(=O)=O)cc3)cc1)C2=O`, the growth with T-47D breast is 97.2%; with BT-549 breast, 99.6%; in the experiment on MDA-MB-435 melanoma, 103%; in the experiment on SW-620 colon it was 107%; in the experiment on MCF7 breast it was 104%; with HCT-116 colon, 95.2%. Also, the figures for the growth with HCC-2998 colon and in the experiment on KM12 colon were 105% and 99.5%, respectively.
For the compound `CC(Cl)(CCl)CS(=O)(=O)c1ccc(Cl)cc1` (stereo not given), the growth was 113% in the experiment on T-47D breast; 105% in the experiment with BT-549 breast; 108% in the experiment on MDA-MB-435 melanoma; 103% with SW-620 colon; 99.8% with MCF7 breast; 103% with HCT-116 colon. Besides, the growth in the experiment on HCC-2998 colon was 104%; in the experiment on KM12 colon, 108%.
In the case of `C=C1C(=O)O[C@H]2[C@H]1CC/C(COC(=O)c1ccc(Cl)nc1)=C\CC[C@@]1(C)O[C@@H]21`, the growth is -31.1% (active) in the experiment on T-47D breast; 10.3% in the experiment on BT-549 breast; 14.6% in the experiment on MDA-MB-435 melanoma; -45.2% (active) in the experiment on SW-620 colon; 7.96% (active) with MCF7 breast; -80.6% (active) in the experiment with HCT-116 colon. Further, the growth with HCC-2998 colon was 95.5%; in the experiment on KM12 colon it was 82.8%.
In the case of `COc1cc(Cn2cc3c(c2)-c2onc(CO)c2CC3)cc(OC)c1OC`, the growth in the experiment on T-47D breast was 93.2%; with BT-549 breast, 98.6%; with MDA-MB-435 melanoma, 72%; with SW-620 colon, 87%; in the experiment on MCF7 breast, 86.8%; in the experiment with HCT-116 colon, 84%. Further, the growth in the experiment on HCC-2998 colon is 101%; in the experiment on KM12 colon, 90.9%.
As to `O=C(c1ccccc1)[C@H]1[C@@H]2CCCN2[C@]2(C(=O)Nc3ccc(F)cc32)[C@]12C(=O)Nc1ccccc12`, the growth was 65.6% with T-47D breast; 91.6% in the experiment with BT-549 breast; 92% in the experiment on MDA-MB-435 melanoma; 97.8% in the experiment with SW-620 colon; 82.5% with MCF7 breast; 76.5% in the experiment with HCT-116 colon. Besides, the growth is 101% in the experiment on HCC-2998 colon and 94.1% in the experiment on KM12 colon.
As for `O=C(Nc1cccc(-n2ccc3c(NC(=O)c4ccccc4)nccc32)c1)Nc1ccc(Cl)c(C(F)(F)F)c1`, the growth in the experiment on T-47D breast was 54.3%; with BT-549 breast, -5.15% (active); with MDA-MB-435 melanoma, -15.4% (active); in the experiment on SW-620 colon, 25.2%; in the experiment on MCF7 breast it was 19.5%; with HCT-116 colon, 3.34% (active). Further, the growth in the experiment with HCC-2998 colon was 17.2%; in the experiment on KM12 colon, -16.4% (active).
Take `COc1ccc(/C=C2/C(=O)Nc3cc(Cl)c(-c4csc(N)n4)cc32)cc1`: the growth in the experiment with T-47D breast was 23.5%; in the experiment on BT-549 breast, 33.4%; in the experiment with MDA-MB-435 melanoma, -14.4% (active); in the experiment on SW-620 colon, 31.2%; in the experiment on MCF7 breast, 25%; with HCT-116 colon it was 36.2%. The growth was 77.3% in the experiment on HCC-2998 colon and 25.7% in the experiment with KM12 colon.
As for `Cc1nc(N)nc(SCc2ccccc2)c1Br`, the growth with T-47D breast was 65.2%; in the experiment with BT-549 breast, 76.4%; with MDA-MB-435 melanoma it was 111%; with SW-620 colon, 104%; in the experiment on MCF7 breast, 79.8%; with HCT-116 colon, 89%. Besides, the growth in the experiment on HCC-2998 colon was 117%; with KM12 colon, 98.6%.
For `O=C1/C(=C/c2cccc3cnccc23)Cc2cc(F)ccc21`, the growth was 42.7% in the experiment on T-47D breast; 89% with BT-549 breast; 101% in the experiment on MDA-MB-435 melanoma; 101% in the experiment on SW-620 colon; 58.9% in the experiment on MCF7 breast; 80.7% with HCT-116 colon. Further, the growth in the experiment with HCC-2998 colon is 106%; with KM12 colon, 92.1%.
With `CC1OC(n2c3ccccc3c3c4c(c5c6ccccc6[nH]c5c32)C(=O)N(CCN[C@@H]2CCC[C@H]2N)C4=O)CC(O)C1O` (stereo not given in full), the growth in the experiment on T-47D breast was 19.6%; with BT-549 breast, 23.8%; in the experiment on MDA-MB-435 melanoma, 18.4%; with SW-620 colon it was 5.32% (active); with MCF7 breast it was -34% (active); with HCT-116 colon, 9.41% (active). Further, the growth with HCC-2998 colon is -9.5% (active); in the experiment on KM12 colon, 14.7%.
Regarding `NC(N)=N/N=C/c1ccc([N+](=O)[O-])cc1`, the growth in the experiment with T-47D breast is 98.7%; in the experiment on BT-549 breast, 85.5%; in the experiment with MDA-MB-435 melanoma it was 112%; in the experiment with SW-620 colon, 94.1%; in the experiment with MCF7 breast, 93.1%; in the experiment on HCT-116 colon, 90.6%. In addition, the growth in the experiment on HCC-2998 colon was 99.9%; in the experiment with KM12 colon, 103%.
For the compound `Nc1nc(-c2cc3c(cc2Cl)NC(=O)/C3=C/c2ccc(Cl)cc2)cs1`, the growth in the experiment on T-47D breast is 18.1%; with BT-549 breast it was 26.3%; in the experiment with MDA-MB-435 melanoma, 1.64% (active); in the experiment on SW-620 colon, 30%; in the experiment on MCF7 breast, 16.8%; in the experiment on HCT-116 colon it was 24.2%. The growth in the experiment on HCC-2998 colon is 73.3%; in the experiment with KM12 colon, 36%.
